High-throughput results: PubChem BioAssay, several laboratories
Many of the other results were omitted from the sample, so hits are more common in it than they were.
PDI inh = blocks human protein disulfide isomerase activity; PDI insulin aggregation turbidity, A650, 90 min; inhibition, % at 10 µM; 350,000 compounds, 0.052% hits;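 active = mean inhibition across replicates of 30% or more, whatever share of single replicates reach that level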
ARNT TACC3 PPI = disruptors of human ARNT/TACC3 interaction; AlphaScreen His-ARNT PAS-B/GST-TACC3 binding, luminescence; TACC3 fragment carries E629A point mutation; inhibition, % at 9.99 µM; 390,000 compounds, 0.66% hits; AID 623870;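 active = mean inhibition of replicates at least 50% and at least half of replicates each reaching 50%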;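 note: 0% = complete ARNT plus TACC3 wells and 100% = ARNT alone without TACC3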
ERp5 block = blocks human ERp5 reductase activity on insulin; Q15084; ERp5 insulin aggregation, absorbance 650 nm, 90 min; inhibition, % at 9.99 µM; 350,000 compounds, 0.05% hits;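 active = mean replicate inhibition above about 25%, with every replicate also reaching it, limit read from the data, passing the limit was not always enough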
PglD inh = inhibitors of Campylobacter jejuni PglD acetyltransferase; AID 602405; inhibition, % at 12.5 µM; purified PglD enzyme, DTNB colorimetric CoA detection; 360,000 compounds, 0.098% hits; in the data active = inhibition above about 16%, passing the limit was not always enough
CendR NRP1 mod = NRP-1/CendR interaction modulation; inhibition, % at 25 µM; O14786; 360,000 compounds, 0.85% hits; FAM-RPARPAR peptide binding to NRP-1, fluorescence polarization;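 active = inhibition or corrected inhibition above about 18%, plus a signal ratio from 0.5 to 1.5, limit read from the data, passing the limit was not always enough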
ALR inh = blocks human ALR sulfhydryl oxidase activity | P55789 | purified ALR, DTT oxidation, H2O2 HRP-luminol luminescence | inhibition, % (test concentration not listed) | 290,000 compounds, 3.8% hits | AID 485317;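 active = mean replicate inhibition above about 79%, with every replicate also reaching it, limit read from the data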
An asterisk follows results filed as active; ? = inconclusive; / = not tested or not shown; + = active, no number.

SMILES	PDI inh	ARNT TACC3 PPI	ERp5 block	PglD inh	CendR NRP1 mod	ALR inh
CCN1CCSc2ccc(C(=O)NCc3ccccc3C)cc21	/	-2.3	5.8	-2.5	-0.6	89.8*
COc1cc(/C=C(\C#N)c2nc3ccccc3n2C)cc(OC)c1O	-2.2	1.1	-2.7	/	-182.4	98.8*
Cc1ccccc1Nc1nn2c(=O)c3ccc(C(=O)N4CCCC(C)C4)cc3nc2s1 (centres undefined)	-5.7	/	3.9	-7.0	-11.1	/
COc1cc(-c2cc(C(=O)O)c3c(OC)c(OC)c(OC)cc3n2)ccc1O	12.9	-2.9	/	-1.7	-5.7	97.8*
CCS(=O)(=O)Nc1ccc2c(c1)C(=O)N(C)C[C@H](OC)[C@@H](C)CN(Cc1ccccn1)[C@H](C)CO2	/	7.2	3.7	0.2	/	/
CCC(c1nnc(SCC(=O)Nc2ccc(N3CCOCC3)cc2)n1Cc1ccccc1)N(C)C (centres undefined)	5.3	14.9	0.7	4.3	26.6*	98.3*
O=C(O)C(c1ccccc1)N1C(=O)/C(=C/c2cccs2)SC1=S (centres undefined)	-5.1	65.2*	?	/	-9.5	98.2*
CCNc1nc(OC)nc(Oc2ccc(=O)n(-c3ccccc3)n2)n1	-6.1	/	/	-0.4	1.6	2.1
C[C@H]1CCCCO[C@H](CN(C)S(=O)(=O)c2cn(C)cn2)[C@@H](C)CN([C@@H](C)CO)C(=O)c2cc(NS(=O)(=O)c3ccc(Cl)cc3)ccc2O1	/	-3.0	-1.9	0.1	/	/
N#C/C(=C/c1ccc(N2CCCCC2)o1)C(=O)Nc1ccc(Cl)cc1	15.7	5.1	/	-2.2	132.5	-1.3
Nc1ccc(Oc2ccccc2-c2ccccc2)cc1	9.4	-8.3	0.9	8.5	-0.8	98.7*
CCCNC(=O)[C@@H]1[C@@H](CO)[C@@H]2Cn3c(ccc(/C=C/c4ccccc4)c3=O)[C@H]1N2C(=O)c1cccnc1	/	-9.0	0.7	0.9	/	/
CCC(=O)Nc1ccc2c(c1)C(=O)N(C)[C@H]1CC[C@@H](CC(=O)NCC3CC3)O[C@H]1CO2	/	-2.7	36.3*	1.2	/	/
CC(=O)Nc1ccc2c(c1)C(=O)N(C)[C@H]1CC[C@H](CC(=O)NCC3CC3)O[C@@H]1CO2	/	-14.5	90.7*	-5.4	/	/
CC(=O)Nc1nc(-c2ccc3c(c2)OCO3)cs1	-5.6	-3.8	-2.6	/	-2.6	-4.4
CNC(=S)N(CCc1c(C)[nH]c2ccc(Cl)cc12)Cc1cccnc1	11.2	4.0	1.6	4.9	-0.9	97.0*
O=C(NCc1ccncc1)c1cccc(S(=O)(=O)Nc2ccc(SC(F)F)cc2)c1	2.7	-3.9	-5.5	/	7.3	32.4
COC(=O)c1ccc(C(C2C(=O)CC(C)(C)CC2=O)C2C(=O)CC(C)(C)CC2=O)cc1	-5.1	15.6	1.0	/	0.9	5.5
Cc1ccc(S(=O)(=O)Nc2cccc(C(=O)N3CCOCC3)c2)cc1	-47.3	/	-0.3	3.7	22.7*	-0.8
CCOc1ccc(OCCCC(=O)N(C)CC(=O)Nc2ccc(N3CCOCC3)cc2)cc1	-6.2	-1.1	-0.1	-0.1	11.2	5.2
COc1ccc(/C(C)=N/N2C(=O)c3ccccc3NC2c2ccc(O)c(OC)c2)cc1 (centres undefined)	/	-0.9	9.0	8.1	3.3	98.7*
CCOC(=O)C1=C(O)/C(=C\c2cc(C)n(-c3ccccc3F)c2C)N=C1C	8.6	8.8	-2.9	3.9	-42.2	-6.2
CCOc1ccc(-n2c(Cc3cc(=O)[nH]c(=O)[nH]3)nnc2SC(C)C(=O)OC)cc1 (centres undefined)	-8.0	-4.7	-1.2	-3.0	1.0	92.5*
CCOC(=O)C(=O)NNc1ccc(C)cc1	8.1	-2.7	/	/	-2.6	99.9*
O=C(Nc1ccccc1)N1CCCCN2[C@H](CO)[C@H](c3ccc(C#Cc4ccccn4)cc3)[C@H]2C1	/	11.2*	4.8	2.1	/	/
SMILES	PDI inh	ARNT TACC3 PPI	ERp5 block	PglD inh	CendR NRP1 mod	ALR inh
Cc1ccc(S(=O)(=O)Nc2ccc3c(c2)CC(=O)N([C@H](C)CO)C[C@H](C)[C@@H](CN(C)Cc2ccc(C(=O)O)cc2)O3)cc1	/	/	4.2	/	/	/
O=C(CSc1nc2ccccc2s1)Nn1cnnc1	-3.6	2.2	/	1.9	-10.3	98.5*
CCn1c(SCC(=O)c2cc(C)n(C)c2C)nnc1-c1ccccc1	-0.1	-1.7	/	-2.0	-2.1	3.5
CO[C@H]1CN(C)C(=O)c2cc(NC(=O)c3ccno3)ccc2OC[C@H](C)NC[C@@H]1C	/	3.3	-2.5	2.1	/	/
Cc1ccccc1C(=O)Nc1nnc(-c2ccc(F)cc2)o1	-2.2	12.0	0.8	0.4	-8.8	/
CCCCNc1c(-c2ccccn2)nc2nc(C)cc(C)n12	/	/	1.1	/	-44.5	/
CN(C)c1cccc(C(=O)NNC(=S)NC2CC3CCC2C3)c1 (centres undefined)	-0.6	7.4	-8.3	-0.7	-1.8	84.6*
Cc1ccc(N/N=C/c2cccnc2)cc1	1.8	4.5	/	6.4	1.0	100.7*
Cc1cc(NC(=O)CSc2nc3ccccc3c(=O)n2Cc2ccccc2)no1	-4.3	-4.6	/	1.0	8.5	-17.6
CN1/C(=C/C2CC(=O)NC2=O)C(C)(C)c2ccccc21 (centres undefined)	7.9	5.2	/	/	-13.9	98.4*
COc1ccccc1S(=O)(=O)N1C[C@H](O)COC[C@H]2O[C@@H](CC(=O)O)CC[C@@H]21	/	/	35.9*	-0.2	/	/
CC=Cc1ccc2n(c1=O)C[C@H]1[C@H](CO)[C@@H](C(=O)NCCCN3CCOCC3)N(C)[C@@H]21 (mixture of isomers)	/	-22.0	-4.9	4.6	/	/
COc1ccc(CSc2nncn2N)cc1Br	6.2	+	/	16.4	-3.6	-14.7
Cc1noc(C)c1S(=O)(=O)Nc1ccc2c(c1)C(=O)N([C@H](C)CO)C[C@@H](C)[C@H](CN(C)S(=O)(=O)c1ccc(F)cc1)OCCCC[C@@H](C)O2	/	2.6	-7.8	-0.8	/	/
CC(C)NC(=O)Nc1ccc2c(c1)C(=O)N([C@H](C)CO)C[C@H](C)[C@H](CN(C)Cc1ccc(C(=O)O)cc1)O2	/	/	2.2	3.5	/	/
C[C@H](NC(=O)C[C@@H]1CC[C@H](NS(=O)(=O)c2cccc(F)c2)[C@@H](CO)O1)c1ccccc1	/	-7.8	1.3	4.3	/	/
N=C(N)SCc1ncccc1O	3.1	49.6*	5.0	-1.5	6.3	-1.1
Cc1cc(C)nc(N/N=C/C2=C(N3CCOCC3)C(=C/c3ccccc3)/CC2)n1	-4.6	19.8	/	-16.0	-46.4	27.2
Cc1ccc(-c2ccc3c(c2)O[C@@H](CN(C)C(=O)Nc2ccccc2)[C@@H](C)CN([C@@H](C)CO)S3(=O)=O)cc1	/	8.2	-7.9	4.1	/	/
CCC(c1ccc(O)c(O)c1)C(CC)c1ccc(O)c(O)c1 (centres undefined)	7.8	3.8	/	4.3	5.9	/
